Assay outcomes as filed in PubChem.
Shown are actives, neighbours in structure and some others; about 3.2% of the full set was active somewhere.
SMARCA2 act: activators of SMARCA2 function; activation, % at 9.1 µM; MG213 cells, MMTV-luciferase reporter, dexamethasone, overnight; 370,000 tested, 1% active; in the data active = activation above about 7.8%
Rtt109 Vps75: inhibitors of Candida albicans Rtt109/Vps75 histone acetyltransferase; purified Rtt109/Vps75, ThioGlo CoA-SH fluorescence, 4 h; inhibition, % at 34.9 µM; 330,000 tested, 0.16% active; AID 540336;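 active = inhibition of at least 50% in every replicate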
DYRK1A inh: inhibitors of rat Dyrk1A kinase; ADP-Glo luminescence, NFATc1 peptide; inhibition, % at 12.5 µM; 310,000 tested, 0.43% active; Q63470; in the data active = inhibition above about 50%
esBAF inh: inhibitors of esBAF chromatin remodeling in mouse ES cells. 350,000 tested, 2% active. Bmi1-luciferase knock-in reporter, 24 h; 100% = twice the neutral-well signal. reporter increase, % at 12.5 µM; in the data active = activation above about 40%;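 also: a rise in the Bmi1 reporter signal indicates esBAF inhibition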
CDK5 p35 inh: blocks human CDK5/p35 kinase activity | Q00535+Q15078 | Recombinant CDK5/p35, ADP-Glo luminescence, 60 min | inhibition, % at 10 µM | 330,000 tested, 0.01% active | AID 488839;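 active = highest replicate inhibition of at least 50% and at least 75% of replicates reaching 50%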
dFosB activator: enhances mouse delta FosB homodimer DNA binding; purified delta FosB, TAMRA-CDK5 oligo fluorescence polarization; percent of positive-control signal above neutral wells; activation, % at 25 µM; 340,000 tested, 0.99% active; AID 493131;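 active = mean activation above about 17%, with every replicate also reaching it, limit read from the data, passing the limit was not always enough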
Target sequence (P13346 whole entry, looked up): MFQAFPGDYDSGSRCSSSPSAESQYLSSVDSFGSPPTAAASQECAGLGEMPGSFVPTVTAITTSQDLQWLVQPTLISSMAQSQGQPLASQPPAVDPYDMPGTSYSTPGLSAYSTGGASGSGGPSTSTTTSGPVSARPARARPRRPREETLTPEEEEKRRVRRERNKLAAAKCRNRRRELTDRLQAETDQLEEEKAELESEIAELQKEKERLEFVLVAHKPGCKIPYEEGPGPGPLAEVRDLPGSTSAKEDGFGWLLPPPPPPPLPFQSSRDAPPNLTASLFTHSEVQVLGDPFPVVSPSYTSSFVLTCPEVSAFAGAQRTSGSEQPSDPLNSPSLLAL
SMARCA2 conf: SMARCA2 activation, confirmation screen; shares compounds with SMARCA2 act; MG213 cells, MMTV-luciferase with dexamethasone, luminescence, overnight; MG213 cells expressing E1A, Rb sequestered; DMSO wells 0%, reference activator 100%; activation, % at 9.1 µM; 3,500 tested, 30% active; AID 652260;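 active = activation above its plate's cutoff, the mean activation of tested wells plus 3 SD, cut at about 7.9% in these data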
GAL4-VP16 Luc: GAL4-VP16 reporter activation counter-screen; shares compounds with SMARCA2 act; HEK293 GAL4-VP16 pG5luc reporter, luciferase luminescence; scaled: DMSO wells 0%, SAHA wells 100%; activation, % at 9.1 µM; 3,500 tested, 41% active; AID 686939;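 active = activation above the solvent-only control well mean plus 3 SD, averaged across control plates, cut at about 5.2% in these data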
Large screens that a line does not name were inactive (follow-up assays come after a bar, where shown).

Oc1cccc(Nc2ncnc3ccccc23)c1	SMARCA2 act 8.1 (no result: esBAF inh) | SMARCA2 conf inactive | GAL4-VP16 Luc inactive
CN(CCc1ccccc1)C(=O)c1cc2ccccn2n1	SMARCA2 act 8.2 (no result: Rtt109 Vps75, DYRK1A inh, esBAF inh, CDK5 p35 inh, dFosB activator) | SMARCA2 conf inactive | GAL4-VP16 Luc 6.0
O=C(NCc1ccccc1Cl)c1cc(=O)[nH]c2ccccc12	SMARCA2 act 8.4 | SMARCA2 conf inactive | GAL4-VP16 Luc inactive
O=C(COc1ccccc1)Nc1cccc(-c2nc3ccccc3[nH]2)c1	SMARCA2 act 9.2 (no result: esBAF inh) | SMARCA2 conf inactive | GAL4-VP16 Luc inactive
CCc1ccc(OCC(=O)Nc2ncn[nH]2)cc1	SMARCA2 act 8.1 | SMARCA2 conf 11.4 | GAL4-VP16 Luc 8.7
COC(=O)c1ccc(NC(=S)NC2c3ccccc3CC2O)cc1 (configuration not stated)	SMARCA2 act 8.3 (no result: esBAF inh) | SMARCA2 conf inactive | GAL4-VP16 Luc inactive
Cc1ccc(OCc2cc(C(=O)N3CCN(c4ccccc4)CC3)no2)cc1C	SMARCA2 act 13.4, esBAF inh inconclusive | SMARCA2 conf inactive | GAL4-VP16 Luc 6.4
CN(C(=O)COC(=O)Cc1c(F)cccc1Cl)c1c(N)n(Cc2ccccc2)c(=O)[nH]c1=O	SMARCA2 act 9.4 | SMARCA2 conf inactive | GAL4-VP16 Luc inactive
C[C@@H]1CCCCO[C@H](CN(C)C(=O)Nc2cccc3ccccc23)[C@H](C)CN([C@@H](C)CO)C(=O)c2cc(NS(=O)(=O)c3ccc(Cl)cc3)ccc2O1	none (no result: SMARCA2 act, Rtt109 Vps75, DYRK1A inh, CDK5 p35 inh, dFosB activator)
Fc1ccc(/C=C\c2nccc3c2[nH]c2ccccc23)cc1	SMARCA2 act 16 (no result: DYRK1A inh, dFosB activator) | SMARCA2 conf inactive | GAL4-VP16 Luc inactive
Cc1nc2ccc(NC(=O)c3cccs3)cc2s1	none (no result: esBAF inh)
CCCN(C)C[C@H]1Oc2ncc(-c3ccccc3F)cc2C(=O)N([C@H](C)CO)C[C@@H]1C	none (no result: SMARCA2 act, Rtt109 Vps75, DYRK1A inh, CDK5 p35 inh, dFosB activator)
Cc1ccc(S(=O)(=O)Nc2cccc3c2O[C@@H](CN(C)C(=O)Nc2ccccc2)[C@@H](C)CN([C@@H](C)CO)C3=O)cc1	none (no result: SMARCA2 act, Rtt109 Vps75, DYRK1A inh, CDK5 p35 inh, dFosB activator)
O=C(NNC(=S)Nc1ccc(F)cc1F)c1ccco1	SMARCA2 act 12 | SMARCA2 conf 8.6 | GAL4-VP16 Luc inactive
Cn1c(N)c(C(=O)Nc2ccccc2F)sc1=S	none (no result: esBAF inh)
CN(C(=O)/C=C/c1cnc2ccccc2c1)C1CCCCC1	SMARCA2 act 9.9 (no result: esBAF inh) | SMARCA2 conf 12 | GAL4-VP16 Luc 11
C[C@H]1CN([C@@H](C)CO)C(=O)c2cc(NC(=O)Nc3cccc4ccccc34)ccc2O[C@@H]1CN(C)Cc1ccc(C(=O)O)cc1	none (no result: SMARCA2 act, Rtt109 Vps75, DYRK1A inh, CDK5 p35 inh, dFosB activator)
C=CCn1c(-c2ccccc2)c[nH]c1=S	SMARCA2 act 12.7, esBAF inh 64.5 | SMARCA2 conf inactive | GAL4-VP16 Luc 6.0
C[C@H](CO)N1C[C@H](C)[C@H](CN(C)C(=O)Nc2cccc(F)c2)OCc2ccccc2-c2ccccc2C1=O	none (no result: SMARCA2 act, Rtt109 Vps75, DYRK1A inh, CDK5 p35 inh, dFosB activator)
CCN(CC)S(=O)(=O)c1ccc(NC(=O)CCC2CCCCC2)cc1	SMARCA2 act 9.4 | SMARCA2 conf inactive | GAL4-VP16 Luc inactive
Cc1ccc(C(=O)N/C(=C/c2ccc(-c3ccc([N+](=O)[O-])cc3)o2)C(=O)NCCCN(C)C)cc1	SMARCA2 act 9.5 (no result: DYRK1A inh, esBAF inh) | SMARCA2 conf 12 | GAL4-VP16 Luc inactive
CCCn1nnnc1NC(=O)c1ccc(C)cc1Cl	SMARCA2 act 8.0 | SMARCA2 conf inactive | GAL4-VP16 Luc inactive
O=S(=O)(Nc1ccc2nc(C(F)(F)F)[nH]c2c1)c1ccccc1	none
CC(C)NC(=O)N(C)C[C@@H]1Oc2ncc(C#CC3CC3)cc2C(=O)N([C@@H](C)CO)C[C@@H]1C	none (no result: SMARCA2 act, Rtt109 Vps75, DYRK1A inh, CDK5 p35 inh, dFosB activator)
C[C@H]1CCCCO[C@H](CN(C)S(=O)(=O)c2cn(C)cn2)[C@@H](C)CN([C@@H](C)CO)C(=O)c2cc(NS(=O)(=O)c3ccc(Cl)cc3)ccc2O1	none (no result: SMARCA2 act, Rtt109 Vps75, DYRK1A inh, CDK5 p35 inh, dFosB activator)
O=C(COC(=O)c1ccc2ncsc2c1)Nc1cccc(Cl)c1	none
COc1cccc(C(=O)N2C[C@@H]3[C@H](c4ccccc42)[C@@H](CO)N3C(=O)c2ccccc2)c1	none (no result: SMARCA2 act, Rtt109 Vps75, DYRK1A inh, CDK5 p35 inh, dFosB activator)
